Data: PubChem BioAssay AID1259312 (Keith Lab, Institute of Cancer Science, University of …, 2017)
Hit rate of the full screen: of about 4,500 compounds, about 200 (4.4%) were called active. Shown is part of a subset that was picked to be rich in actives. Unmarked numbers belong to inactive results.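 Rule for the calls: active = cell survival measured by absorbance rises more than 2.5-fold over infected cells without compound; inactive = the rest.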

assay: survival after telomere uncapping, modulators, primary screen, cell-based (AID 1259312); conditions: HCT116 + Ad-hTR-mut, MTT, 5 d; at 10 µM, active compounds read high;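 note: virus expresses mutant telomerase RNA that uncaps telomeres and kills cells; compound added 2 days after infection so exposure lasts 3 days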

In the case of O=c1[nH]c2nonc2[nH]c1=O, the fold change is reported as “inactive”.
For O=c1[nH]c(=O)c2cc3c(=O)[nH]c(=O)c3cc12, the fold change was 2.77 (active).
In the case of Nc1n[nH]c(-c2cccnc2)n1, the fold change is reported as 2.61 (active).
For CC12CC3CC(C)(C1)CC(CC(=O)NCC14CC5CC(CC(C5)C1)C4)(C3)C2, the fold change was 3.05 (active).
With COc1ccc(S(=O)(=O)Nc2cc(Cl)c(Cl)cc2Cl)cc1 the fold change was 3.11 (active).
For O=S(=O)(Nc1cc(Cl)c(Cl)cc1Cl)c1ccc(Cl)cc1, the fold change was 3.01 (active).
For COc1ccc(S(=O)(=O)NC2CCCCCC2)cc1, the fold change was 3.33 (active).
In the case of CC(=O)N1c2ccccc2C2(C)C(C1(C)C)C2(Cl)Cl (stereo not drawn), the fold change is reported as 4.16 (active).
With NS(=O)(=O)c1ccc(N=Cc2cccs2)cc1 the fold change was 5.47 (active).
For Oc1ccc(Br)cc1/C=N/c1nccs1, the fold change was “inactive”.
In the case of Oc1ccc(Br)cc1C=Nc1ccc(Cl)cn1, the fold change is reported as “inactive”.
With Oc1ccc2ccccc2c1C=Nc1ccc(Cl)cn1 the fold change was “active”.
With Oc1ccc2ccccc2c1/C=N/c1nccs1 the fold change was “active”.
With Oc1ccc2ccccc2c1/C=N/c1ccccn1 the fold change was “active”.
For Oc1ccc2ccccc2c1C=NCCCCCCN=Cc1c(O)ccc2ccccc12, the fold change was “inactive”.
In the case of OCCN=Cc1c(O)ccc2ccccc12, the fold change is reported as “inactive”.
With CCOC(=O)c1csc(N)n1 the fold change was 2.59 (active).
For [O-][n+]1onc(N=Nc2no[n+]([O-])c2-c2ccccc2)c1-c1ccccc1, the fold change was 2.99 (active).
With Cc1nc2ccccc2nc1NO the fold change was “active”.
For Oc1ccc(Br)cc1/C=N/c1ccccn1, the fold change was “inactive”.
With c1ccc2c(c1)[nH]c1nc3nnnn3nc12 the fold change was “active”.
In the case of c1ccc(-n2nnnc2SCSc2nnnn2-c2ccccc2)cc1, the fold change is reported as 3.7 (active).
With O=C(O)Cn1c(O)c(/C=C2/C=c3ccccc3=NC2=O)sc1=S the fold change was “inactive”.
In the case of O=C(O)CCCn1c(O)c(/C=C2/C=c3ccccc3=NC2=O)sc1=S, the fold change is reported as “active”.
For O=C(O)CCCCCn1c(O)c(C2=c3cc(Br)ccc3=NC2=O)sc1=S, the fold change was “inactive”.
With COc1ccc(NS(=O)(=O)c2ccc(N=Cc3cc(Br)cc(Br)c3O)cc2)nn1 the fold change was “inactive”.
For CCOC(=O)c1c(C)nn2cc(-n3cc([N+](=O)[O-])cn3)cnc12, the fold change was 5.25 (active).
In the case of O=C(CC(C(=O)O)n1ccnc1)c1ccc(C2CCCCC2)cc1 (stereo not drawn), the fold change is reported as 2.74 (active).
In the case of CC1(C)CC(=O)C2=C(C1)OC(N)=C(C#N)C2c1cccs1 (stereo not drawn), the fold change is reported as 4.33 (active).
In the case of CC1CC2=C(C(=O)O1)C(c1cccs1)C(C#N)=C(N)O2 (stereo not drawn), the fold change is reported as 2.62 (active).

In order of rising fold change:
1. Cc1ccc(C2C(C#N)=C(N)OC3=C2C(=O)CC(C)(C)C3)s1 (stereo not drawn)  -4.43
2. CCCCNC(=O)Cn1cc([N+](=O)[O-])cn1  -2.9
3. CCCc1ccn(CCSCC)c1-c1cccs1  -2.47
4. COC(=O)/C(C#N)=C\c1ccc(C)o1  -2.41
5. Cc1nc2ccccc2nc1C  -2.23
6. O=C1/C(=C/c2ccc3c(c2)OCO3)CCc2ccccc21  -2.22
7. O=S(=O)(c1ccc(NC(=S)Nc2ccccc2)cc1)N1CCCCC1  -2.08
8. Cc1nc2ccccc2nc1C=O  -2.07
9. O=C(O)C1OC(O)C(O)C(O)C1O (stereo not drawn)  -2.05
10. O=C(CSc1nc2ccccc2nc1SCC(=O)N1CCCCC1)N1CCCCC1  -1.94
11. NC(=O)c1c(NC(=O)C2COc3ccccc3O2)sc2c1CCCC2 (stereo not drawn)  -1.9
12. COc1ccc(Br)cc1C1C(C#N)=C(N)SC(N)=C1C#N  -1.84
13. O=C(NC1(C(=O)O)CCc2ccccc2C1)OCC1c2ccccc2-c2ccccc21 (stereo not drawn)  -1.79
14. [O-][n+]1onc(C(c2ccccc2)c2ccccc2)c1C(c1ccccc1)c1ccccc1  -1.76
15. C#CCn1cc(/C=C2/SC(=NC)N(C)C2=O)c2ccccc21  -1.74
16. O=C(C1=C(O)C(=O)N(CCN2CCOCC2)C1c1ccco1)c1ccco1 (stereo not drawn)  -1.73
17. O=C(CC(c1ccc(Cl)c(Cl)c1)C1CCCCCC1=O)c1ccc(Cl)cc1 (stereo not drawn)  -1.72
18. CC1(C)CC(=O)C2=C(C1)OC(N)=C(C#N)C2c1cc(Br)cs1 (stereo not drawn)  -1.65
19. COC(=O)C1=C(C)OC(N)=C(C#N)C1c1cccs1 (stereo not drawn)  -1.65
20. C(=N\c1nccs1)/c1ccco1  -1.62
21. c1ccc2nc3c(nc2c1)[nH]c1ccccc13  -1.56
22. Cc1nnc(SCC(=O)Nc2sc3c(c2C#N)CCC3)s1  -1.54
23. COc1ccc(S(=O)(=O)NC(C)C)cc1  -1.48
24. O=C1ON=C(c2ccccc2)/C1=C/N1CCCCC1  -1.47
25. O=c1[nH]c2cc(NCCCO)c([N+](=O)[O-])cc2[nH]1  -1.46
26. Cc1ccc2c(c1)C(O)(CC(=O)c1ccc3c(c1)OCO3)C(=O)N2 (stereo not drawn)  -1.44
27. COCCNS(=O)(=O)c1ccccc1  -1.41
28. ON=C1C2CC3CC(C2)CC1C3  -1.41
29. COc1cc2c(cc1OC)CC1(C2)c2ccccc2CN1C  -1.34
30. CN=C1S/C(=C/c2ccc(C)o2)C(=O)N1C  -1.34
31. Cc1ccc2[nH]c3nc4ccccc4nc3c2c1  -1.34
32. Nc1cc2[nH]c(=O)[nH]c2cc1N  -1.33
33. CN1CCC2(CC1)C(C#N)=C(O)NC1=C2C(=O)CC(C)(C)C1  -1.33
34. CCOC(=O)C1=C(C)NC2=C(C(=O)CC(C)(C)C2)C1c1ccc(C)s1 (stereo not drawn)  -1.32
35. CN=C1S/C(=C/c2cn(Cc3ccc(F)cc3)c3ccccc23)C(=O)N1C  -1.32
36. CS(=O)(=O)Nc1ccc(Cl)cc1Cl  -1.31
37. Cc1ccc(S(=O)(=O)NC2CCCC2)cc1  -1.31
38. O=C(CC1NC(=O)N(C2CCCCC2)C1=O)NCC12CC3CC(CC(C3)C1)C2 (stereo not drawn)  -1.28
39. c1ccc(-c2nonc2N=Nc2nonc2-c2ccccc2)cc1  -1.26
40. CSc1nnnn1-c1ccccc1  -1.25
41. O=C(NC1CCCCCCC1)c1ccc(COc2c(F)c(F)cc(F)c2F)o1  -1.24
42. O=C1CN(C(=O)CSC2CCS(=O)(=O)C2)c2ccccc2N1 (stereo not drawn)  -1.24
43. O=S(=O)(NC1CCCCCC1)c1ccc(F)cc1  -1.23
44. O=C(Nc1nonc1NC(=O)c1ccc2c(c1)OCO2)c1ccc2c(c1)OCO2  -1.22
45. N#Cc1c(-c2ccc(Cl)cc2Cl)csc1N  -1.22
46. CC(=O)N1CCCc2cc(S(=O)(=O)NC(C)(C)C)ccc21  -1.21
47. CC1CCCN(c2nc3ccccn3c(=O)c2C=O)C1 (stereo not drawn)  -1.15
48. CC1(C)O[C@@H]2[C@H](O1)[C@@H](CO)O[C@H]2n1cnc2c(N)ncnc21  -1.14
49. COC(=O)Cn1cnc([N+](=O)[O-])n1  -1.14
50. Clc1nc2nonc2nc1Nc1ccc(Br)cc1  -1.13
51. CCOC(=O)c1sc(N2N=C(C)/C(=C\c3ccc(C)o3)C2=O)nc1C  -1.12
52. NCc1cc(C(F)(F)F)cc(C(F)(F)F)c1  -1.11
53. c1ccc(-c2noc(CSc3nnnn3-c3ccccc3)n2)cc1  -1.1
54. COc1cc2c(cc1N)OCO2  -1.08
55. CC(=O)c1c(O)c(C)c(O)c2c1OC1=CC(=O)C(C(C)=O)C(=O)[C@@]12C (stereo partly drawn)  -1.06
56. O=C(Cc1cccs1)NCCN1CCOCC1  -1.05
57. C/C(=N/Nc1ccc([N+](=O)[O-])cc1)c1ccc(/C(CCl)=N/Nc2ccc([N+](=O)[O-])cc2)s1  -1.04
58. CCOC(=O)CN(C1=NS(=O)(=O)c2ccccc21)c1ccccc1  1.02
59. O=C1CCCN1c1ccc(S(=O)(=O)Nc2ccc3oc4c(c3c2)CCCC4)cc1  1.03
60. O=S(=O)(NC1CCCCCC1)c1ccc(Cl)cc1  1.1
61. CN(C)S(=O)(=O)Nc1cccc([N+](=O)[O-])c1  1.12
62. Clc1ccc(N=Cc2cccc3ccccc23)nc1  1.13
63. c1ccc(-c2nc(-c3cccnc3)[nH]c2-c2ccccc2)cc1  1.14
64. O=[N+]([O-])c1c(Sc2nnnn2C2CCCCC2)ncnc1Sc1nnnn1C1CCCCC1  1.21
65. Clc1ccc(N=Cc2cccs2)cc1  1.21
66. O=c1[nH]c2ccc(F)cc2c(=O)c2ccccc12  1.22
67. CCn1c(=O)n(CC)c2cc(S(=O)(=O)NC3CCCCC3)ccc21  1.22
68. O=[N+]([O-])c1ccc(C=NC2CCCc3c2[nH]c2ccc(Br)cc32)cc1 (stereo not drawn)  1.22
69. O=c1[nH]cnc2sc3c(c12)CCCC3  1.23
70. CC12CC3CC(C)(C1)CC(CC(=O)N1CCN(S(C)(=O)=O)CC1)(C3)C2  1.25
71. COc1ccc(OC)c(NS(=O)(=O)c2ccc(Cl)cc2)c1  1.33
72. CC1Oc2ccc(S(=O)(=O)NCCCn3ccnc3)cc2NC1=O (stereo not drawn)  1.47
73. COc1cc(OC)cc(-c2nc(N)n[nH]2)c1  1.56
74. CCOC(=O)c1sc(N)nc1C  1.75
75. CCOC(=O)Cc1csc(N)n1  1.75
76. CC(CC(=O)O)n1ccnc1 (stereo not drawn)  1.78
77. O=C(O)Cn1cc([N+](=O)[O-])cn1  2.02
78. CCOC(=O)C1=C(C)OC(N)=C(C#N)C1c1cccs1 (stereo not drawn)  2.09
79. ClCCOc1nc(OCCCl)nc(OCCCl)n1  2.12
80. O=C(Nc1ccc(I)cc1)C1CC(=O)N(C2CCCCC2)C1 (stereo not drawn)  2.18
81. COc1cc(C(c2ccccc2)(c2ccccc2)c2ccccc2)cc2c1NC(C)(C)C=C2C  2.23
82. O=S(=O)(Oc1ccc(N=Cc2cccs2)cc1)c1ccc(Cl)cc1  2.24
83. CCCCNC(=O)OCCSC(=S)NCCC  2.45
